Assay outcomes (PubChem)
VACV mCherry inh: qHTS for Stage-Specific Inhibitors of Vaccinia Orthopoxvirus: mCherry Reporter Primary qHTS. Potency, µM (doses to about 36.5 µM), most hits filed as inhibitors. 0.63% of 310,000 active. AID 720579, 2013. Vaccinia virus mCherry reporter infection, fluorescence; calls by dose curve; tested in A549 cells; further: nearly all actives have a fitted effect of over 35% in size
Sm TGR inh: qHTS Assay for the Inhibitors of Schistosoma Mansoni Peroxiredoxins. Potency, µM (doses to about 114 µM), most hits filed as inhibitors. Schistosoma mansoni thioredoxin glutathione reductase (TGR), Q962Y6. AID 485364, 2010. 3% of 360,000 active. purified TGR, DTNB reduction, TNB absorbance 405 nm; further: nearly all actives have a fitted effect of over 60% in size
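TGR 20 nM + NADPH 100 uM (dispensed conc.), cpd preinc 15 min RT; start with NADPH (500 uM addition) then DTNB (15 mM addition). Kinetic TNB absorbance, 405 nm filter. Four-parameter Hill fit across titration.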
VACV Venus inh: qHTS for Stage-Specific Inhibitors of Vaccinia Orthopoxvirus: Venus Reporter Primary qHTS. 0.46% of 330,000 active. Potency, µM (highest dose often 36.5 µM), usual class: inhibitors. Vaccinia virus Venus reporter expression, fluorescence; calls by dose curve; tested in A549 cells; further: nearly all actives have a fitted effect of over 30% in size
FMDV inh: High Throughput Screening for Foot and Mouth Disease Virus Antivirals. FMDV antiviral cell-based qHTS. Potency, µM (top dose mostly 57.9 µM), actives largely listed as inhibitors. 1.2% of 410,000 active; calls by dose curve; tested in HEK293T cells; further: read-out not given here; nearly all actives have a fitted effect of over 45% in size
HCMV inh: qHTS Assay for inhibitors of the human cytomegalovirus (HCMV). HFF cells, HCMV-luciferase reporter, 72 h; active compounds read low. activity change, negative = inhibition, % at 57.5 µM. 4.5% of 410,000 active. AID 1259415, 2018; in the data active means activity change below about -60%; inconclusive means no clear call, values can overlap the other calls; inactive means above about -39%
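HFF cells seeded 16 h at 37C, treated with compounds, infected with luciferase-reporter HCMV at MOI 1 PFU/cell; luciferase read at 72 h post infection, normalized to buffer-only and Salinomycin controls.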
HCV inh: qHTS Assay for Inhibitors of Hepatitis C Virus (HCV); Huh7.5.1 HCVcc-Cre infection, luciferase reporter, 44 h; Potency, µM (titrated, usually from 41.8 µM), actives largely listed as inhibitors; 3.4% of 340,000 active
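Cells seeded at 1,000/well and cultured 4 h, then compounds added followed by HCVcc-Cre virus (~0.5 moi). After 44 h further culture, luciferase substrate was added, plates held 15 min at room temperature, and luminescence read for 15 sec.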
A number is an active result; 0 = inactive; ? = inconclusive; - = not tested or not shown; [ ] = another dose, or the depositor's remark. Rows were chosen to be rich in hits. Some 9.3% of all compounds tested hit in one or more screens of this group. Unless noted, the call rests on the fitted dose curve; in most records, active means well fitted curve in the direction sought with a large enough effect; inconclusive means small, poorly fitted or top-dose-only effect, or another doubt; inactive means no such curve, though single readings can be large; an effect the other way counts as inactive or inconclusive.

SMILES	VACV mCherry inh	Sm TGR inh	VACV Venus inh	FMDV inh	HCMV inh	HCV inh
O=C(NC(=S)Nc1ccccc1Cl)c1csnn1	0	22µM	0	-	0	0
Cc1ccc(NC(=O)c2sc(=S)n(-c3cc(C)ccc3F)c2N)cc1	0	0	0	0	-63	0
COc1ccc(CNC(=O)CNC(=O)c2c(C)nn(C)c2Cl)cc1	0	0	0	0	0	0
CC(=O)Nc1ccc(NC(=O)C2CCCN2C(=O)Nc2ccc(F)cc2)cc1 (configuration not stated)	0	0	0	0	0	0
Cn1cccc1C(=O)NC(=O)COC(=O)c1ccc(S(C)(=O)=O)cc1	0	-	0	0	0	0
COc1ccc([N+](=O)[O-])cc1NC(=O)c1cc(C)c(C)o1	0	-	0	0	0	0
Cc1ccc(N=C/C(C(=O)C(F)(F)F)=C(\O)c2ccco2)cc1Cl	0	0	0	0	0	?
CCOc1cc(/C=C2\C(=N)N3N=C(S(=O)(=O)CC)SC3=NC2=O)ccc1OC(=O)c1ccco1	-	0	-	0	0	0
O=[N+]([O-])c1ccc(NCc2ccc3c(c2)OCO3)cc1	0	0	0	0	0	?
CN(C)S(=O)(=O)c1ccc(-c2csc(N/N=C/c3ccc(O)cc3)n2)cc1	?	0	?	14µM	?	10µM
CN1C(=O)C(C2(O)C(=O)N(Cc3ccccc3)c3ccccc32)c2ccccc21 (configuration not stated)	-	-	-	-	0	-
C[C@H](NC(=O)c1nc[nH]c1C(=O)N[C@@H](Cc1ccccc1)C(=O)OC(C)(C)C)C(=O)OC(C)(C)C	?	0	?	0	0	11µM
Cc1ccc(S(=O)(=O)CCC(=O)Nc2nc(C(C)(C)C)cs2)cc1	-	?	-	0	0	0
CC1CN(S(=O)(=O)c2ccc(C(=O)Nc3nnc(-c4ccc5c(c4)CCCC5)o3)cc2)CC(C)O1 (configuration not stated)	8.9µM	0	?	0	0	0
CC(=O)Nc1nnc(-c2ccc3c(c2)CCCC3)o1	0	0	0	0	0	0
Cc1ccc(CC(=O)Nc2ccncc2)cc1	-	-	-	?	?	13µM
Cn1ccsc1=NC(=O)c1ccc(Cl)c([N+](=O)[O-])c1	-	0	-	0	0	0
Cc1cccc(NC(=O)c2ccc(S(=O)(=O)N3CCC(C)CC3)cc2)n1	?	0	?	32µM	-77	?
COc1ccccc1C(=O)NCCn1cc(SCC(=O)Nc2nnc(C)s2)c2ccccc21	0	0	0	0	0	0
CC(=O)c1c(C)[nH]c(C(=O)OCC(=O)Nc2cccc(S(=O)(=O)N3CCCC3)c2)c1C	0	0	0	14µM	-65	?
Cn1c(=O)oc2cc(S(=O)(=O)Nc3cccc4c3CCCC4)ccc21	0	0	0	0	-91	0
Clc1ccc(-c2cn3cc(Cc4ccccc4)sc3n2)cc1	0	0	0	0	0	-
COc1ccc(OC)c(S(=O)(=O)N2CCC(C(=O)N3CCOCC3)CC2)c1	0	0	0	0	0	0
O=C(Nc1ccncc1)c1ccc(Cl)cc1	-	0	-	0	0	0
COc1ccc(N=N/C(=C\O)C(=O)c2cccs2)cc1	?	0	0	0	-92	0
SMILES	VACV mCherry inh	Sm TGR inh	VACV Venus inh	FMDV inh	HCMV inh	HCV inh
CCOc1ccc(C(C)=O)cc1CN1C(=O)C(=O)N(CC)C1=O	0	0	0	14µM	?	0
COC(=O)CSc1[nH]c2ccc(Br)cc2c1[N+](=O)[O-]	0	2.5µM	0	0	0	0
Oc1ccc(N=Nc2n[nH]c(-c3ccc(Cl)cc3)n2)cc1	-	0	-	0	-95	0
CCCC[C@@H](C)C[C@@H](C)C(=O)N(C)[C@@H](CC(C)C)C(=O)N[C@H](C(=O)N(C)[C@H](C(=O)N1C[C@@H](O)C[C@H]1C(=O)N1C(=O)C=C[C@@H]1C)C(C)C)C(C)OC(C)=O (some centres not stated)	?	-	10µM	?	-	4µM
COc1cc2cc(NC(C)=O)cc(NCc3ccccc3)c2cc1OC	0	35µM	0	0	0	0
CC1CCN(S(=O)(=O)c2ccc(C(=O)Nc3nnc(-c4ccncc4)o3)cc2)CC1	?	0	0	0	-88	?
Cn1cccc1C(=O)NC(=O)COC(=O)c1ccc(S(C)(=O)=O)c([N+](=O)[O-])c1	0	-	0	31.6µM	-	?
CC(C)CC(=O)/C(=C/c1ccc(N(C)C)cc1)n1cncn1	0	0	0	0	-60	0
COc1ccc(C(=O)N2CCN(c3nc4c(OC)cccc4s3)CC2)cc1OC	0	0	?	?	-84	-
O=C(c1ccc(Cl)c(Cl)c1)N1CCC(=O)N(C(COCc2cccc(C(F)(F)F)c2)Cc2ccccc2)CC1 (configuration not stated)	0	0	0	0	0	0[8.37 µM]
Cc1ccc(-c2nn(-c3cccc(F)c3)cc2CN(Cc2nccn2C)C(C)C)o1	0	20µM	0	0	?	0
Cn1c(/C=N/Nc2nc3ccccc3[nH]2)nc2ccccc21	?	0	0	0	-83	?
CCS(=O)(=O)C1=NN2C(=N)/C(=C\c3ccc(OC(=O)c4ccco4)c(Br)c3)C(=O)N=C2S1	-	45µM	-	-	-	-
CC1CCCCC12NC(=O)N(Cn1nnc3ccccc3c1=O)C2=O (configuration not stated)	-	0	0	0	0	0
COc1ccc(-c2nc(SC)n(C)c(=O)c2C#N)cc1OC	-	0	0	0	-61	0
CCCNC(=S)N1CCC(C(=O)c2ccc(F)cc2)CC1	0	0	0	0	0	0
Oc1ccc2ccccc2c1CN1CCN(c2ccccc2)CC1	-	2.8µM	-	0	0	0
C=CCOC(=O)Nc1ccc(Cl)cc1NC(=O)OCC=C	0	0	0	0	0	?
CCN1CCN(CCCNC(=O)Cn2c(-c3cccs3)cc3cc(Cl)ccc32)CC1	0	0	0	0	?	-
CCOc1ccc(OCc2ccc(C(=O)NN)o2)cc1	-	0	-	0	0	0
CCc1nn(CCCC(=O)N2CCN(c3cccc(C)c3C)CC2)c(=O)c2cc3occc3n12	-	0	-	?	0	14µM
Cc1cccc(C(=O)Nc2nnc(-c3ccncc3)o2)c1	0	0	0	0	0	0
O=S(=O)(c1ccccc1)[C@@]1(c2ccc(Br)cc2)C[C@@H]2ON=C(c3ccccc3)[C@@H]2C1	0	0	0	0	0	10µM
CCOC(=O)/C=C(\C)Sc1cc(=O)oc2ccccc12	-	22µM	-	0	0	?
COc1ccc(CCNC(=O)CCN2N=C(c3ccccc3)CCC2=O)cc1OC	0	0	0	0	0	-
CCOC(=O)/C=C(\C)Sc1cc(O)c2ccccc2c1O	-	0.79µM	-	28µM	-100	?
O=C(c1c[nH]c(C(=O)C(Cl)(Cl)Cl)c1)c1c(F)cccc1F	0	0	0	0	-80	0
Cc1nn2c3c(cnc2c1-c1ccccc1)C(=O)CC(c1ccccc1)C3 (configuration not stated)	0	0	0	0	?	?
COCCn1c(Cc2cccn2C)nnc1SCC(=O)NCc1ccc2c(c1)OCO2	0	0	0	0	0	0
